Source: PubChem BioAssay (EPA / NIEHS)
Activity calls are given as the source filed them. The calls were made as follows: active = hit-call score of the fitted dose curve at least 0.9, where 1 is the maximum; inactive = score below 0.9.

Test: Tanguay_ZF_120hpf_ANY: Oregon State University Tanguay Lab 120 Hour Post-fertilization zebrafish Assay for Any Mortality and Malformation (AID 2284404)
Procedure: Tanguay_ZF_120hpf is a whole embryo, multiplexed endpoint assay using zebrafish larvae exposed for 120 hours post fertilization on a 96-well plate.Tanguay_ZF_120hpf_ANY is one of one assay component(s) measured or calculated from the Tanguay_ZF_120hpf assay. It is designed to make measurements of developmental malformations and mortality as detected with brightfield microscopy and combines scoring from 13 other assay components measuring more specific morphologies.Data from the assay component Tanguay_ZF_120hpf_ANY was analyzed into 1 assay endpoints. This assay endpoint, Tanguay_ZF_120hpf_ANY, was analyzed in the positive analysis fitting direction relative to DMSO as the negative control and baseline of activity. Using a type of morphology reporter, gain-of-signal activity can be used to understand changes in developmentals as they relate to the whole embryo. To generalize the intended target to other relatable targets, this assay endpoint is annotated to the zebrafish development intended target family, where the subfamily is embryonic morphogenesis and mortality.
Zebrafish husbandry: Tropical 5D wild-type adult zebrafish were housed in at an approximate density of 1000 per 100 gallon tank at the Sinnhuber Aquatic Research Laboratory, Oregon State University, Corvallis, OR. Each tank was kept at standard laboratory conditions of 28C on a 14-h light/10-h dark photoperiod in fish water consisting of reverse osmosis water supplemented with a commercially available salt (Instant Ocean). Spawning funnels were placed into the tanks the night prior, and embryos were collected and staged. To increase bioavailability, the chorion was enzymatically removed using pronase (63.6mg/ml, >/= 3.5U/mg, Sigma-Aldrich: P5147) at 4 hours post fertilization (hpf) using a custom automated dechorionator.Chemical exposures: Six hpf dechorionated embryos were placed 1 embryo per well in a 96-well plate prefilled with 90 ul of EM using automated embryo placement systems (AEPS). Ten microliters of each row of dilution plate 2 was added to 2 exposure plates. The final DMSO concentration used was 0.64% (vol/vol). Thirty-two embryos were also exposed to 5uM trimethyltin chloride (positive control). Plates were sealed to prevent evaporation and foil covered to reduce light exposure and kept in a 28C incubator. Embryos were statically exposed until 120 hpf. At 24 hpf, embryos were assessed for photomotor response using a custom photomotor response analysis tool (PRAT) and for developmental toxicity endpoints (MO24: mortality at 24 hpf, DP: developmental progression, SM: spontaneous movement, and NC: notochord distortion). At 120 hpf, locomotor activity was measured using Viewpoint Zebralab and assessed for 13 endpoints. Zebrafish acquisition and analysis program (ZAAP), a custom program designed to inventory, acquire, and manage zebrafish data, was used to collect developmental endpoints as either present or absent (i.e., binary responses were recorded). If mortality occurred for an embryo (at either 24 or 120 hpf), the non-mortality endpoints were not measured.

For `C=CC(=O)OCC(F)(F)C(F)(F)C(F)(F)C(F)(F)COC(=O)C=C`, which AC50 is on record?
The AC50 was 14.2 µM (active).

With `OCCCC(F)(F)C(F)(F)C(F)(F)C(F)(F)C(F)(F)C(F)(F)C(F)(F)F` as the compound, how does the outcome read?
The outcome was “inactive”.

With `C=CC(=O)OCC(F)(F)C(F)(F)C(F)(F)C(F)(F)C(F)(F)C(F)(F)C(F)(F)F` as the compound, how does the outcome read?
The outcome was “inactive”.

For `O=C(O)C(F)(OC(F)(F)C(F)(OC(F)(F)C(F)(OC(F)(F)C(F)(F)C(F)(F)F)C(F)(F)F)C(F)(F)F)C(F)(F)F` (stereo not given), which outcome is on record?
The outcome was “inactive”.

Which outcome does the source give for `FC1CC(F)(F)C(F)(F)C1(F)F` (stereo not given) here?
The outcome was “inactive”.

With `C=C(C)C(=O)OCCC(F)(F)C(F)(F)C(F)(F)C(F)(F)C(F)(C(F)(F)F)C(F)(F)F` as the compound, how does the outcome read?
Its outcome is “inactive”.

With `CCCCCCCCC(F)(F)C(F)(F)C(F)(F)C(F)(F)C(F)(F)C(F)(F)F` as the compound, how does the outcome read?
Its outcome is “inactive”.

For `FC(F)(F)C(F)(F)C(F)(F)C(F)(F)C(F)(F)C(F)(F)CC1CO1` (stereo not given), which outcome is on record?
The outcome was “inactive”.

Which outcome does the source give for `O=C(O)C(F)(OC(F)(F)C(F)(OC(F)(F)C(F)(F)C(F)(F)F)C(F)(F)F)C(F)(F)F` (stereo not given) here?
The outcome was “inactive”.

For `CC(C)(C)C(=O)CC(=O)C(F)(F)C(F)(F)C(F)(F)F`, which outcome is on record?
The outcome was “inactive”.

With `O=C(O)C(F)(F)C(F)(F)C(F)(F)F` as the compound, how does the outcome read?
The outcome was “inactive”.

For `O=C(O)C(F)(F)C(F)(F)C(F)(F)C(F)(F)C(F)(F)C(F)(F)C(F)(F)C(F)(F)C(F)(F)C(F)(F)C(F)(F)C(F)(F)C(F)(F)F`, which outcome is on record?
The outcome was “inactive”.

With `FC(F)(F)C(F)(F)C(F)(F)C(F)(F)CCI` as the compound, how does the outcome read?
Its outcome is “inactive”.

With `OCC(F)(F)C(F)(F)C(F)(F)C(F)(F)C(F)(F)C(F)F` as the compound, how does the outcome read?
Its outcome is “inactive”.

For `O=C(O)C(F)(F)C(F)(F)OC(F)(F)F`, which outcome is on record?
The outcome was “inactive”.

With `N=C(N)C(F)(F)C(F)(F)C(F)(F)C(F)(F)C(F)(F)C(F)(F)C(F)(F)F` as the compound, how does the outcome read?
The outcome was “inactive”.

Which outcome does the source give for `O=C(O)C=C(C(F)(F)F)C(F)(F)F` here?
Its outcome is “inactive”.

Which outcome does the source give for `FC(F)(F)C(F)(F)C(F)(F)C(F)(F)C(F)(F)CCI` here?
Its outcome is “inactive”.

Which outcome does the source give for `O=S(=O)(OCC(F)F)C(F)(F)F` here?
The outcome was “inactive”.

Which AC50 does the source give for `C=CC(F)(F)C(F)(F)C(F)(F)C(F)(F)C(F)(F)C(F)(F)C(F)(F)C(F)(F)C=C` here?
Its AC50 is 10.3 µM (active).

Which outcome does the source give for `FC(F)(F)C(F)(F)CNCC(F)(F)C(F)(F)F` here?
The outcome was “inactive”.

For `O=C(O)C(F)(F)C(F)(F)C(F)(F)C(F)(F)C(F)(F)C(F)(F)C(F)(F)C(F)(F)Cl`, which AC50 is on record?
The AC50 was 39.8 µM (active).

With `O=P(O)(O)OCCC(F)(F)C(F)(F)C(F)(F)C(F)(F)C(F)(F)C(F)(F)F` as the compound, how does the AC50 read?
The AC50 was 39.1 µM (active).

With `O=C(O)C(F)(F)C(F)(F)C(F)(F)C(F)(F)C(F)(F)C(F)(F)C(F)(F)C(F)(F)C(F)(F)C(F)F` as the compound, how does the AC50 read?
Its AC50 is 28.8 µM (active).

For `C=C(C)C(=O)OCC(F)(F)C(F)(F)C(F)(F)C(F)(F)C(F)(F)C(F)(F)C(F)(F)F`, which outcome is on record?
Its outcome is “inactive”.

For `CCO[Si](CCC(F)(F)C(F)(F)C(F)(F)C(F)(F)C(F)(F)C(F)(F)F)(OCC)OCC`, which outcome is on record?
Its outcome is “inactive”.

Which outcome does the source give for `OCC(F)(F)C(F)(F)C(F)(F)C(F)F` here?
The outcome was “inactive”.

With `FC(F)(F)C(F)(F)C(F)(F)C(F)(F)C(F)(F)C(F)(F)C(F)(F)C(F)(F)CCS` as the compound, how does the outcome read?
Its outcome is “inactive”.

Which outcome does the source give for `C=CC(F)(F)C(F)(F)C(F)(F)C(F)(F)C(F)(F)C(F)(F)C(F)(F)C(F)(F)F` here?
The outcome was “inactive”.

For `Cc1ccc(S(=O)(=O)OCC(F)(F)C(F)(F)C(F)(F)C(F)(F)C(F)(F)C(F)F)cc1`, which outcome is on record?
Its outcome is “inactive”.

With `FC(F)(F)C(F)(F)C(F)(F)N(C(F)(F)C(F)(F)C(F)(F)F)C(F)(F)C(F)(F)C(F)(F)F` as the compound, how does the outcome read?
Its outcome is “inactive”.

Which outcome does the source give for `O=S(=O)(OCCOC(F)(F)F)C(F)(F)F` here?
Its outcome is “inactive”.

With `FC(F)(F)C(F)(F)C(F)(F)C(F)(F)C(F)(F)C(F)(F)C(F)(F)C(F)(F)F` as the compound, how does the outcome read?
The outcome was “inactive”.

With `NC(=O)C(F)(F)C(F)(F)C(F)(F)C(F)(F)F` as the compound, how does the outcome read?
The outcome was “inactive”.

Which outcome does the source give for `O=C(O)C(F)(F)C(F)(F)F` here?
Its outcome is “inactive”.

With `O=C(CC(=O)C(F)(F)C(F)(F)F)C(F)(F)F` as the compound, how does the AC50 read?
Its AC50 is 0.0499 µM (active).

For `FC(F)(F)C(F)(F)C(F)(F)CI`, which outcome is on record?
The outcome was “inactive”.

Which outcome does the source give for `O=C(O)C(F)(F)C(F)(F)C(F)(F)C(F)(F)F` here?
Its outcome is “inactive”.

For `OCC(F)(F)C(F)(F)C(F)(F)C(F)(F)C(F)(F)C(F)(F)F`, which AC50 is on record?
The AC50 was 112 µM (active).

With `FC(F)(F)C(F)(F)C(F)(F)C(F)(F)C(F)(F)C(F)(F)C(F)(F)I` as the compound, how does the outcome read?
The outcome was “inactive”.
